# Assay results taken from PubChem BioAssay AID2551 (National Center for Advancing Translational Sciences (NCATS), 2010).
# Among all 310,000 compounds or so, about 17,000 (5.5%) were called active. Where a call stands in place of a potency, no number is given. Roughly 11% stayed inconclusive and do not appear here. The sample holds actives, similar compounds and a random draw of the others, so the mix is not that of the screen. The call rests on the fitted dose curve; in most records, active means well fitted inhibition curve with a large enough effect; inconclusive means small, poorly fitted or top-dose-only effect, or effect the other way; inactive means no such curve, though single readings can be large or run the other way.
# Molecular target: Nuclear receptor ROR-gamma (Mus musculus) (UniProt P51450)
# Experiment: qHTS for inhibitors of ROR gamma transcriptional activity; further: nearly all actives have a fitted effect of over 60% in size
# Details: Drosophila S2 Gal4-RORgamma UAS-luciferase reporter, 20 h; series mostly up to 53.6 µM
# From the text: NIH Molecular Libraries Probe Production Network [MLPCN] NIH Chemical Genomics Center [NCGC] MLPCN Grant: R03 DA026211-01 Assay Provider: Dan Littman, New York University Assay Overview: The retinoic acid-related orphan receptor (ROR) gamma is a transcription factor that has a central role in the differentiation of Th17 cells, a subset of T helper cells that secrete the inflammatory cytokines IL-17, IL-17F, and IL-22. Th17 cells have been implicated in graft versus host disease, autoimmune disease and asthma. ROR gamma is induced in naive T helper cells in the presence of TGF-beta combined with IL-6, IL-21, or IL-23, and thereafter directs the expression of the Th17 lineage cytokines. To study the mechanism of action of ROR gamma, an insect cell-based assay was screened. This Drosophila Schneider cell line was stably transfected with two vectors: a gene expressing a fusion of the Gal4 DNA binding domain and ROR gamma transactivation domain under the control of the metallothionine promoter and a Photinus luciferase reporter regulated by the Gal4 binding site enhancer, UAS. […] Small molecule inhibitors of ROR gamma activity are detected by a decrease in luciferase reporter activity.
# Assay Protocol Summary: For screening, 600 cells in 4 uL/well were dispensed into white solid 1536-well plates (Grenier) using a solenoid-based dispenser. Following transfer of 23 nL compound or DMSO vehicle by a pin tool, the plates were incubated 1 hr at ambient temperature, and 1 uL/well copper sulfate (700 uM final concentration) was added. The plates were centrifuged 15 s at 1000 RPM and incubated 20 hr at ambient temperature. After addition of 1.5 uL Photinus luciferase detection reagent, the plates were incubated 10 min at ambient temperature and then read by an ViewLux (Perkin Elmer) to detect luminescence. Keywords: NIH Roadmap, MLPCN, MLI, MLSMR, qHTS, NCGC, qHTS, nuclear hormone receptor, retinoic acid-related orphan receptor, ROR gamma
# Potency means the concentration at half of the fitted maximal effect.
# Sequence of Nuclear receptor ROR-gamma (Mus musculus) (P51450 whole entry, looked up): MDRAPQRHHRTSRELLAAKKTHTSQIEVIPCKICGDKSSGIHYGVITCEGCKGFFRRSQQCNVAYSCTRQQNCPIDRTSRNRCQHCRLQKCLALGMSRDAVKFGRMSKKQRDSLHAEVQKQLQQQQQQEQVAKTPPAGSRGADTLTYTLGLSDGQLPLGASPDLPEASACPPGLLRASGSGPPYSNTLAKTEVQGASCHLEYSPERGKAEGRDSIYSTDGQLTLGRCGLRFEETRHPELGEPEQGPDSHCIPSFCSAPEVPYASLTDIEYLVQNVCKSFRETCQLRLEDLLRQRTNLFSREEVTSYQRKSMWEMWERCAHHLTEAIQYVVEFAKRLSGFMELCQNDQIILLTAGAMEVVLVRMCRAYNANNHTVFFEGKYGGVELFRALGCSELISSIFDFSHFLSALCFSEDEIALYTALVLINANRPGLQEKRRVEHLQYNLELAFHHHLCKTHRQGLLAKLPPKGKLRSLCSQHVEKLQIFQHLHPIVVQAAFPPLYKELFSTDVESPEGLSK
SMILES,Potency,"activity change, negative = inhibition"
COc1ccc(NC(=O)c2nc(-n3nc(C)cc3C)ccc2Cl)cc1Cl,inactive,
COc1ccc(NC(=O)CCC(=O)Nc2nnc(C3CCCCC3)s2)cc1,inactive,
COc1ccc(COC(=O)N/N=C(\C)CC(=O)Nc2ccc(Cl)cc2)cc1,,5.64% [at 10 µM] (inactive)
Cc1ccc(-c2n[nH]c(=S)n2/N=C/c2cc3c(cc2[N+](=O)[O-])OCO3)cc1,inactive,
O=C(CCc1ccccc1)NCc1cccnc1,inactive,
CC(Oc1ccc(Br)cc1Br)C(=O)NC1CCCC1 (stereo not drawn),inactive,
c1ccc2c(c1)CCc1snnc1-2,inactive,
O=C(CCCOc1ccc(Cl)cc1Cl)NNC(=O)C1CCC1,inactive,
O=C(CN(C(=O)c1csnn1)c1cccc(Cl)c1)NC1CCCC1,inactive,
Cc1cccn2c(=O)c3cc(C(=O)NCC4CCCO4)c(=N)n(Cc4ccc(F)cc4)c3nc12 (stereo not drawn),inactive,
CC(C)c1ccc(C2C(C(=O)c3ccco3)=C(O)C(=O)N2CC2CCCO2)cc1 (stereo not drawn),inactive,
Cc1ccc(C)c(NC(=O)CCC(=O)NNC(=O)c2cccs2)c1,inactive,
COCCOC(=O)c1[nH]c2c(c1C)C(=O)CC(c1ccc(OC)cc1)C2 (stereo not drawn),inactive,
S=C(NCc1ccc(Cl)cc1)NC12CC3CC(CC(C3)C1)C2,2 µM (active),
Cc1ccc(-c2nc(C)sc2CC(=O)O)cc1,inactive,
CCCc1nc2sc3c(c2c(=O)n1NC(=O)CCCl)CCCC3,inactive,
Cc1nn(Cc2ccccc2)c(Cl)c1C(=O)OC1CCOC1=O (stereo not drawn),inactive,
CCOC(=O)/C(C#N)=C/c1ccc(N2CCCCC2)cc1,inactive,
COc1ccc(C)cc1Nc1nc(-c2c(C)[nH]c3ccccc23)cs1,inactive,
Cc1ccc(C)c(N2CCN(C(=O)Cn3ncn4cccc4c3=O)CC2)c1,inactive,
CCCCn1c(CN2CCN(CCO)CC2)nc2ccccc21,inactive,
CCCc1ccc(-c2csc(NC(=O)Cc3cccs3)n2)cc1,12.6 µM (active),

SMILES,Potency,"activity change, negative = inhibition"
COc1ccc(CCNC(=O)c2nnc(CS(=O)(=O)c3ccccc3)o2)cc1OC,inactive,
O=C(Nc1ccc(C(=O)O)c(O)c1)c1ccccc1,inactive,
O=C(Nc1cccc2cccnc12)c1cccc(Cl)c1,inactive,
CCn1ccnc1CNC(=O)CC1C(=O)NCCN1CCCc1ccccc1 (stereo not drawn),inactive,
CCNC(=O)c1cnn(-c2ccccc2)c1-c1ccccc1,inactive,
Brc1ccccc1CN1CCC(Cc2ccccc2)CC1,inactive,
CSc1cccc(NC(=S)N(C(C)C)C(C)c2ccccn2)c1 (stereo not drawn),22.4 µM (active),
COc1ccc(CNC(=O)CN(c2ccc(OC)c(Cl)c2)S(=O)(=O)c2ccc(C)cc2)cc1,inactive,
CCOC(=O)c1c(-c2ccccc2)oc2cc(Br)c(O)cc12,inactive,
COc1ccc(CNC(=O)C(NS(=O)(=O)c2cccc3nsnc23)C(C)C)cc1 (stereo not drawn),inactive,
Cc1[nH]n(C(N)=S)c(=O)c1N=Nc1ccc(Cl)cc1Cl,0.562 µM (active),
COc1ccc(CNC(=O)CCN2C(=O)c3ccccc3C2=O)cc1,inactive,
Cc1ccnc(-n2sc3ccccc3c2=O)n1,11.2 µM (active),
COCCc1nn2c(=O)cc(COC(=O)c3cc(OC)c(OC)c(OC)c3)nc2s1,inactive,
Cc1ccsc1C(=O)N[C@@H](C)c1nnc2ccccn12,inactive,
Cc1ccc(C(=O)Nc2nnc(C3=COCCO3)o2)cc1C,0.282 µM (active),
Cc1ccc(NS(=O)(=O)c2ccc(-c3ccc(=O)[nH]n3)o2)c(C)c1,inactive,
CCc1nc(Nc2ccc(NC(C)=O)cc2)c2oc3ccccc3c2n1,inactive,
CC(C(=O)NC1CCCCC1)N1C(=O)c2cccc3cccc1c23 (stereo not drawn),inactive,
C=CCNC(=O)c1ccccc1SCc1c(C)noc1C,inactive,
CN(C)c1nc(=Nc2cccc(Cl)c2)ss1,0.398 µM (active),
CN(CCc1ccccn1)C(=O)c1ccc(OC2CCN(Cc3ccccn3)CC2)cc1,inactive,

SMILES,Potency,"activity change, negative = inhibition"
COc1ccccc1-c1nc(N2CCN(C)CC2)c2ccccc2n1,inactive,
C/C(CC(=O)Nc1ccc(N(C)C)cc1)=N\NC(=O)c1ccccc1F,inactive,
Cc1cccc(NC(=S)Nc2ccc(Cl)c(Cl)c2)c1,15.8 µM (active),
CCOc1ccccc1CNS(=O)(=O)c1cc(-c2cc(C)no2)ccc1C,inactive,
Cn1c(=O)oc2cc(S(=O)(=O)NCCC(=O)NCc3ccccc3Cl)ccc21,inactive,
Oc1ccc2ccccc2c1N=Nc1nccs1,1.26 µM (active),
CCCn1c(CCNc2nc(-c3ccc(OC)cc3)cs2)nc2ccccc21,11.2 µM (active),
COc1ccc(/C=C2\SC(=O)N(CCC(=O)NC3CCS(=O)(=O)C3)C2=O)cc1 (stereo not drawn),inactive,
O=C(Cn1cc(/C=N/NC(=O)c2cccc(C(F)(F)F)c2)c2ccccc21)Nc1ccc(F)cc1,11.2 µM (active),
COc1cc(NC(=S)N2CCCC(C)C2)c(OC)cc1Cl (stereo not drawn),12.6 µM (active),
Cc1cc(=O)n2nc(N3CCCC(C(=O)NCc4cccc(Cl)c4)C3)sc2n1 (stereo not drawn),inactive,
O=C(COC(=O)c1ccccc1)Nc1ccccc1Sc1ccccc1,inactive,
COc1ccc(/C=C(\C#N)c2c[nH]c3ccccc23)cc1,inactive,
COc1ccc(S(=O)(=O)N2CCC(C(=O)NCCC(=O)NCc3cccc(OC)c3)CC2)cc1,inactive,
O=C(Nc1cccc(Br)c1)c1ccc2snnc2c1,inactive,
COC(=O)N(NC(=O)C(O)(C(C)C)C(C)C)c1ccccc1,inactive,
CCOc1ccccc1OCCCNCc1ccccc1,inactive,
Cc1nc2ccccc2cc1O,inactive,
COc1ccc(NC(=O)CCCNC(=O)Cn2cnc3sc4c(c3c2=O)CCCC4)cc1OC,inactive,
COc1ccc(NC(=O)CN2C(=O)CSc3ccc(S(=O)(=O)N4CCC(C)CC4)cc32)cc1,inactive,
CCOC(=O)C1CCCN(S(=O)(=O)c2ccc3c(c2)C(C)(C)C(=O)N3C)C1 (stereo not drawn),inactive,
CC(C)CNC(=O)C(=O)NCC(c1ccc2c(c1)OCO2)N1CCOCC1 (stereo not drawn),inactive,

SMILES,Potency,"activity change, negative = inhibition"
COc1ccc(C(CNCC(=O)Nc2ccccc2F)N(C)C)cc1 (stereo not drawn),inactive,
O=c1[nH]c(CN2CCOCC2)nc2cc(Cl)ccc12,inactive,
Cc1ccc(/C=N/NC(=O)C2=NNC(c3ccccc3)(c3ccccc3)C2)c(O)c1,1.26 µM (active),
O=C(CCN1C(=O)[C@@H]2Cc3ccccc3CN2C1=O)NCc1ccccc1,inactive,
Cc1cc(C)n(CC(=O)Nc2ccc([N+](=O)[O-])cc2)n1,inactive,
CC(NC(=O)Nc1ccccc1)C(c1cccs1)N1CCN(c2ccccc2)CC1 (stereo not drawn),inactive,
Cc1ccc(SCc2c(C(=O)N/N=C/c3cccnc3)nnn2-c2nonc2N)cc1,inactive,
CC(C)CC(=O)NC(=S)NNC(=O)c1cccc([N+](=O)[O-])c1,12.6 µM (active),
CC(=O)Nc1ccc(NS(=O)(=O)c2ccc3c(c2)NC(=O)CC(=O)N3)cc1,inactive,
COc1ccc(-n2c(SCC(=O)OC(C)C)nnc2-c2ccccn2)cc1,inactive,
Cc1ccc(S(=O)(=O)N(CC(O)CN2C(=O)NC(C)(C)C2=O)c2cccc([N+](=O)[O-])c2)cc1 (stereo not drawn),inactive,
CCOC(=O)c1c(C)nc(-c2ccccc2)nc1NC(=O)C(C)C,inactive,
COc1ccc(-c2cc(C(F)(F)F)nc(S(C)(=O)=O)n2)cc1OC,1.78 µM (active),
CCc1ccc(CN(C)C(=O)C2CCC(=O)N(Cc3cccc(OC)c3)C2)nc1 (stereo not drawn),inactive,
Cn1c(=O)[nH]c(=O)c2c1nc(N1CCN(C(c3ccccc3)c3ccccc3)CC1)n2CCO,inactive,
CN(C)S(=O)(=O)c1cccc(NC(=S)N/N=C/C(=O)c2ccccc2)c1,inactive,
Clc1ccc(-c2nc3ccccn3c2CN2CCSCC2)cc1,12.6 µM (active),
CCOC(=O)C(=O)Nc1nc(-c2ccccc2)c(CC)s1,inactive,
Oc1c(C(c2ccccn2)N2CCOCC2)ccc2cccnc12 (stereo not drawn),1.26 µM (active),
CC(C)CC(=O)Nc1ccc(Cc2ccncc2)cc1,inactive,
COc1ccc2c(c1)N(C)/C(=C1/SC(=S)N(NC(C)=O)C1=O)S2,inactive,
CCOC(=O)c1c(-c2ccc(C)cc2)csc1/N=C(\C)C1=C(O)c2ccccc2C1=O,inactive,

SMILES,Potency,"activity change, negative = inhibition"
O=C(NCc1ccccc1)C1CCN(C(=O)Cc2ccccc2)CC1,inactive,
O=C1CN(C(=O)c2cc(F)cc(F)c2)c2ccccc2N1,inactive,
COc1ccc(Cc2nnc(N/N=C/c3ccccc3O)[nH]c2=O)cc1OC,3.98 µM (active),
CCOc1ccc(CCNC(=O)CCc2nnc3ccc(N4CCCC4)nn23)cc1OCC,inactive,
COCn1c(C(O)c2ccccc2)cc2ccccc21 (stereo not drawn),inactive,
CC(=O)N(Cc1cc(=O)[nH]c2ccccc12)c1ccc(C)cc1C,inactive,
O=C(O)/C=C/c1cn(-c2ccccc2)nc1-c1cccs1,inactive,
COc1ccccc1N1CC(C(=O)Nc2nnc(SCC(=O)NC(C)C)s2)CC1=O (stereo not drawn),inactive,
NC(=O)C1CCCN(CC(=O)N2CCN(c3ccccc3)CC2)C1 (stereo not drawn),inactive,
CCOC(=O)C1(CCOC)CCN(Cc2cc3ccccc3s2)CC1,inactive,
CS(=O)(=O)c1ccc2nc(NC(=O)c3ccc(Cl)nc3)sc2c1,inactive,
O=C(N/N=C/c1ccccc1O)/C(=C/c1ccccc1)CCO,1.12 µM (active),
Cc1ccc(S(=O)(=O)N/N=C(\c2ccccc2)C2CC2)cc1,inactive,
O=C(c1ccco1)N(Cc1nc2ccccc2c(=O)[nH]1)C1CCCC1,1.58 µM (active),
C=CCn1c(CCc2ccc(OC(C)C)cc2)n[nH]c1=S,inactive,
Cn1nc(-c2ccccc2)c2cc([N+](=O)[O-])ccc21,inactive,
COc1ccc(C(=O)NCc2nnc(SCC(=O)NC3=NCCS3)n2C)cc1,inactive,
CCOC(=O)c1cccnc1NC(=O)c1ccncc1,inactive,
COc1ccc(Cc2nc3ccc(C(=O)N4CCC(N(C)C)C4)cc3o2)cc1 (stereo not drawn),inactive,
COc1ccc2c(Cl)c(C(=O)NCc3ccco3)sc2c1,inactive,
